# Vif-A3F inh = qHTS for Inhibitors of Vif-A3F Interactions: qHTS; HeLa A3F-eYFP + Vif (tagged APOBEC3F with the HIV-1 protein that degrades it), YFP fluorescence increase; Potency, µM (doses to about 46.1 µM), for the others: at the top dose activity, negative = active; 390,000 tested, 0.2% active; AID 602313, 2012; note: % of control where 0% means no effect; nearly all actives have a fitted effect of over 65% in size
#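 HeLa cells stably expressing A3F-eYFP plus Vif, plated and incubated overnight at 37 deg C, then exposed to compounds overnight at 37 deg C. Blocked degradation read as raised yellow fluorescence (Ex 488/Em 500-530).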
# rTrxR1 inhibitor = qHTS Assay for Inhibitors of Mammalian Selenoprotein Thioredoxin Reductase 1 (TrxR1): qHTS | Thioredoxin reductase 1, cytoplasmic (Rattus norvegicus), O89049 | recombinant rTrxR1, NADPH fluorescence consumption, selenite substrate | Potency, µM (series often up to 114 µM), for the others: top-dose activity change, negative = inhibition, most hits filed as inhibitors | 390,000 tested, 1% active; note: % is set by controls: 0 for no effect and ±100 for the full control effect; nearly all actives have a fitted effect of over 65% in size
#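 Rat TrxR1 (90 nM in the dispensed reagent) was pre-reduced with 400 uM NADPH for 5 min at room temperature, then incubated with compound for 15 min. After 400 uM selenite was added, NADPH fluorescence (Ex 340/Em 450 nm) was followed for 8 min.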
# Vif-APOBEC3G blk = qHTS for Inhibitors of Vif-A3G Interactions: qHTS | DNA dC->dU-editing enzyme APOBEC-3G (Homo sapiens), Q9HC16 | HeLa A3G-eYFP + Vif (tagged APOBEC3G with the HIV-1 protein that degrades it), YFP fluorescence, overnight | Potency, µM (series often up to 46.1 µM), for the others: at the highest dose activity, negative = active, most hits filed as inhibitors | 410,000 tested, 0.076% active; note: % is set by controls: 0 for no effect and ±100 for the full control effect; nearly all actives have a fitted effect of over 60% in size
#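 HeLa cells stably expressing Vif and C-terminally eYFP-tagged A3G, seeded overnight at 37 deg C, then exposed to compound by pintool overnight at 37 deg C. Rise in yellow fluorescence (Ex 488/Em 500-530, Acumen) marks blocked Vif-driven A3G degradation.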
# TrxR1 substrate = qHTS Assay for Substrates of Mammalian Selenoprotein Thioredoxin Reductase 1 (TrxR1): qHTS | purified TrxR1 substrate turnover, NADPH consumption readout | Potency, µM (doses to about 114 µM), without a hit: top-dose activity change, negative = substrate turnover | Thioredoxin reductase 1, cytoplasmic (Rattus norvegicus), O89049 | 390,000 tested, 0.01% active | AID 588456, 2011; note: % is set by controls: 0 for no effect and ±100 for the full control effect; nearly all actives have a fitted effect of over 50% in size
#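 Rat TrxR1, dispensed at 90 nM, was prereduced with 400 uM NADPH (final) for 5 min at ~22 deg C, then incubated with compound 15 min before 400 uM selenite. A first-read NADPH fluorescence drop versus no-compound background flagged substrates.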
# VDR inhibitor = Inhibitors of the vitamin D receptor (VDR): qHTS; Vitamin D3 receptor (Homo sapiens), P11473; VDR-SRC2-3 peptide fluorescence polarization, 2 h; Potency, µM, for the others: max response, negative = inhibition, actives largely listed as inhibitors; 400,000 tested, 0.93% active; note: % is set by controls: 0 for no effect and ±100 for the full control effect
# Target sequence (P11473 whole entry, looked up): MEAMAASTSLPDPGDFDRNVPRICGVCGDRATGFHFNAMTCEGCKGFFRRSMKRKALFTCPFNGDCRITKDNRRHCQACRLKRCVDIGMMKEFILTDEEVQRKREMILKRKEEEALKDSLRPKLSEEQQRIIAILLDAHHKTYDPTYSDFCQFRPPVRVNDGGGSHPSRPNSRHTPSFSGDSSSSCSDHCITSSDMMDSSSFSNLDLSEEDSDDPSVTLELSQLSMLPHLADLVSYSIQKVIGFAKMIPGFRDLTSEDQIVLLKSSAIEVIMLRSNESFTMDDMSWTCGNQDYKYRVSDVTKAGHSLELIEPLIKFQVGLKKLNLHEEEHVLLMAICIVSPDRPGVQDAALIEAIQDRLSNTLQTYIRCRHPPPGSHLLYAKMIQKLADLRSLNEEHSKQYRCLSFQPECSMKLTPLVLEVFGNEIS
#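 Two reagent solutions held at 4 deg C in the dark were dispensed, compounds pinned at 23 nl, and the mixture incubated 2 h at room temperature. Read-out: fluorescence polarization of VDR–SRC2-3 peptide binding.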
# Active calls of the source: *; ? = inconclusive; . = no result given; ! = repeats disagree; [ ] = another dose, or the depositor's remark. Rows were chosen to be rich in hits. Some 1.8% of all compounds tested hit in one or more screens of this group. Calls come from the whole dose curve; as a rule, active = well fitted curve in the direction sought with a large enough effect; inconclusive = small, poorly fitted or top-dose-only effect, or another doubt; inactive = no such curve, though single readings can be large; an effect the other way counts as inactive or inconclusive. Potency is the fitted concentration of half-maximal effect.
SMILES,Vif-A3F inh,rTrxR1 inhibitor,Vif-APOBEC3G blk,TrxR1 substrate,VDR inhibitor
O=C(c1nnsc1S(=O)(=O)c1ccc(Cl)cc1)N1CCOCC1,9.2%,?,-6.8%,3.6%[57.1 µM],?
CN(C)S(=O)(=O)c1cccc(NC(=O)C2Cc3ccccc3CN2C(=O)c2ccco2)c1 (centres undefined),2.2%,56.2µM*,0.0%,4.1%,1.3%
Cc1ccc(CN2C(=O)SC(Nc3ccc(Cl)cc3)C2=O)cc1 (centres undefined),?,1.2%,-2.3%,-1.8%,8.4%
Cc1ccc2nc3cc([N+](=O)[O-])cc([N+](=O)[O-])c3cc2c1,?,50.1µM*,-23.1%,-3.7%,-20.5%
c1ccc(CC[n+]2ccncc2)cc1,.,-23.7%,0.8%,-0.7%,.
CN1CC2(Cc3cc([N+](=O)[O-])ccc31)C(=O)OC(C)(C)OC2=O,.,-7.3%,-3.6%,-8.5%,-13.3%
Cc1cccc(NC(=O)c2c(NC(=O)c3ccccc3)sc3c2CCC3)c1,.,2.6%,.,0.9%,-8.2%
Cc1c(CC(=O)NCc2ccc(F)cc2)c(=O)oc2cc(O)c(Cl)cc12,-0.1%,79.4µM*,?,892.8%,15.2%
COc1ccc(C(=O)NCC(c2ccco2)S(=O)(=O)c2cccs2)cc1 (centres undefined),-0.5%,10.3%[57.1 µM],2.7%,0.4%[57.1 µM],3.1%
O=C1NC(=Nc2ccccc2)S/C1=C/c1cccnc1,15.7%,0.3%[57.1 µM],4.3%,3.0%[57.1 µM],3.5%
COCOc1ccc(OC)cc1C(=O)/C=C/c1ccc(OC)c(Br)c1,.,.,.,.,39.8µM*
O=C(Nc1ccc(Cl)c(Cl)c1)c1ccc(Cl)c(Cl)c1,-0.2%,11.4%[2.29 µM],-7.4%,0.1%[2.29 µM],-10.6%
O=c1[nH]c(/C=C\c2cccc(F)c2)nc(O)c1[N+](=O)[O-],11.2%,-19.3%[57.1 µM],-4.8%,-9.7%[57.1 µM],39.8µM*
Cc1ccc(C(=O)CCC(=O)OCC(=O)Nc2ccccc2SCC#N)cc1,12.6µM*,-3.7%,-12.7%,-2.9%,20.2%
CN(C)c1ccc(N2C(=O)CSC2=S)cc1,-21.1%,-31.2%,-3.0%,-8.3%,89.1µM*
O=c1c(C(c2ccc(O)cc2)c2c(O)nc3n(c2=O)CCS3)c(O)nc2n1CCS2,1.6%,3.16µM*,-0.5%,-7.2%,?
Cc1cc(Sc2nc(N)ncc2[N+](=O)[O-])ncn1,2.4%,1.58µM*,3.4%,9.8%[57.1 µM],-18.2%
CCOc1ccc2c(c1)n([O-])c1c([n+]2=O)CCCC1,2.4%,50.1µM*,-2.1%,31.9%,-10.8%
CCn1c(SC(C)C(=O)NCc2ccco2)nnc1-c1ccccc1 (centres undefined),.,-22.9%,0.9%,5.7%,.
O=C(C[n+]1cccc(Br)c1)c1ccc(O)c(O)c1,.,-14.2%,0.4%,-16.7%,.
COc1ccc2c(c1OC)C(=O)N1c3ccccc3C(=O)N(Cc3ccco3)C21 (centres undefined),.,39.8µM*,1.4%,1.1%,?
COc1cc(CNc2ccc(O)cc2)cc(Br)c1OCc1ccccc1F,-2.6%,20µM*,-21.4%,-13.6%,35.5µM*
O=C(O)Cc1c(O)ccc2ccccc12,5.7%,-1.3%[57.1 µM],2.5%,44.7%,5.7%
COc1ccc(-c2cc(-c3ccco3)[nH]c(=O)c2C#N)cc1OC,-11.5%,15.8µM*,-5.8%,45.7%,-12.7%
CC(=Nc1ccccc1N)c1c(C)cc(=O)n(O)c1O,.,.,.,.,9.5%
SMILES,Vif-A3F inh,rTrxR1 inhibitor,Vif-APOBEC3G blk,TrxR1 substrate,VDR inhibitor
COC(=O)c1nn2c(C(F)(F)F)cc(-c3ccc(Br)o3)nc2c1Br,?,6.31µM*,-22.6%,10.0%,-21.0%
CCCNC(=O)C/C(C)=N/NC(=O)C(=O)Nc1ccccn1,-2.4%,63.1µM*,-0.6%,1.6%,1.5%
CCN(CC)CC(C)CNC(=O)c1cc(-c2ccc(Br)s2)nc2ccccc12 (centres undefined),?,-6.0%,1.5%,12.7%,-2.0%
CC(=O)O[C@@H]1[C@@]2(C)O[C@H]2CC[C@]23O[C@H]2[C@H](OC3=O)C2=C(C)C(=O)O[C@@]21O,-2.6%,50.1µM*,1.3%,18.4%,-5.4%
CCOc1ccc(C2C(C(=O)c3ccc(C)o3)=C(O)C(=O)N2c2cc(C)on2)cc1OC (centres undefined),-4.4%,18.0%,0.4%,0.8%,-6.1%
O=C(CCC(=O)CCN1CCCCC1)CCN1CCCCC1,1.3%,1.78µM*,0.6%,8.2%[57.1 µM],-0.6%
Cn1c(Sc2ccc(C(=O)O)cc2[N+](=O)[O-])nnc1-c1ccccc1,-5.3%,35.4%[57.1 µM],-1.3%,-15.5%[57.1 µM],79.4µM*
O=C(NN1C(=O)/C(=C/C=C/c2ccco2)SC1=S)c1ccccc1O,3.3%,56.2µM*,-10.0%,-17.5%,46.2%
CC(C)(C)c1nnc(NC(=O)C2CCN(C(=O)c3ccccc3)CC2)s1,.,9.0%,-0.5%,4.5%,1.8%
COc1ccc(C(c2c(O)cc(C)n(Cc3ccco3)c2=O)N2CCN(c3ccccc3)CC2)cc1 (centres undefined),-18.6%,15.8µM*,-7.0%,4.4%[57.1 µM],0.8%
C=CCN1C(=O)/C(=C2/Sc3ccc(OC)cc3N2C)SC1=Nc1cccc(O)c1,11.2µM*,6.3%[57.1 µM],11.2µM*,0.0%[57.1 µM],10.5%
O/N=C(/CI)c1ccc2ccccc2c1,.,?,-6.8%,3.4%,.
Cc1ccc(CN(C(=O)COc2cccc([N+](=O)[O-])c2)c2ccccn2)o1,-10.8%,?,-14.5%,-0.4%,10.7%
CN(N=O)c1ccc2c(c1)Cc1ccccc1-2,.,5.8%,-10.1%,-1.7%[0.0914 µM],.
O=C(O)c1ccc(Oc2nc3ccccc3s2)cc1,15.9%,-0.6%[11.4 µM],-8.6%,4.8%[11.4 µM],-2.2%
COc1ccc(C(=O)N/C(N)=N/c2nc3ccccc3o2)cc1,.,19.0%,-13.6%,15.3%,13.0%
COC(=O)c1cccc(-c2ccc(/C=N/N3C(=O)C4C5C=CC(C6CC56)C4C3=O)o2)c1 (centres undefined),-5.7%,15.8%[57.1 µM],0.0%,6.1%[57.1 µM],-3.9%
Fc1ccc2nc3[nH]c4ccccc4c3nc2c1,?,6.4%[57.1 µM],1.41µM*,7.2%[57.1 µM],4.0%
